Shown are actives, neighbours in structure and some others; about 1.7% of the full set was active somewhere.
GLP1R inv ag = inverse agonists of human GLP-1 receptor; actives 1.6% (n = 410,000); HEK293 GLP-1R CRE-luciferase, luminescence, 24 h; GLP-1R form is constitutively active; P43220; Potency, µM (highest dose often 38.3 µM), most hits filed as inhibitors; note: nearly all actives have a fitted effect of over 55% in size
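Using stably transfected HEK293 (constitutively active GLP-1R, cAMP-luciferase reporter), compounds were incubated 24 hr and luciferase measured by luminescence.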
GLP-1R agonist = GLP-1 receptor (human) agonism; P43220; HEK293 GLP-1R CRE-luciferase, luminescence, 4-6 h; cells express a hypersensitive GLP-1R form; Potency, µM (doses to about 45.6 µM), actives largely listed as activators; actives 0.007% (n = 380,000); AID 624172
PTHR1 ag = activates the human parathyroid hormone receptor PTHR1 | HEK293 GP2 PTHR1 cells, GloSensor cAMP luminescence, 1 h | Potency, µM (titrated, usually from 115 µM), hits mostly activators | actives 0.075% (n = 410,000) | AID 743266; note: nearly all actives have a fitted effect of over 55% in size
Target sequence (Q03431 whole entry, looked up): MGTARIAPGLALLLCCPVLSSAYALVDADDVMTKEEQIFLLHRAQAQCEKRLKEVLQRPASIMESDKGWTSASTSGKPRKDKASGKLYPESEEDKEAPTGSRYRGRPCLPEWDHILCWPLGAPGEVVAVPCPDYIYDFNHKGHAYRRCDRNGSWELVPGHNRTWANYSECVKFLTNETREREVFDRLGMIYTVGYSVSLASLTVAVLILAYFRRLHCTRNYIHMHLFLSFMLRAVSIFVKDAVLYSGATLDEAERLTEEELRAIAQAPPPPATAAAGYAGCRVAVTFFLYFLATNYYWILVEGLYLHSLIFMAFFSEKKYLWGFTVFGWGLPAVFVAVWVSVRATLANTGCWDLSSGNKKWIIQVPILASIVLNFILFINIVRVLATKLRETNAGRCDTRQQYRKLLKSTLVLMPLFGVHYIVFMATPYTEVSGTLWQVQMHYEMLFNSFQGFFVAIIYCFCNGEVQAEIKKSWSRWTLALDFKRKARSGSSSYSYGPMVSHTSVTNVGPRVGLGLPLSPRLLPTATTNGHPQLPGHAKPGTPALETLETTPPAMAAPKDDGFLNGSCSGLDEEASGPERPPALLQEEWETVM
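HEK-293-derived GP2 cells expressing PTHR1 and a GloSensor cAMP reporter, 3,000/well, plated overnight, given luciferin plus IBMX (each 0.5 mM as added) for 1 h at 37 °C, then compound for 1 h at 37 °C. Luminescence was read after 15 min at room temperature.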
HEK293 tox = cytotoxicity in counter-screen for GLP-1R inverse agonists | HEK293 cAMP-luciferase reporter cells, luminescence, 24 h | Potency, µM (highest dose often 38.3 µM), usual class: inhibitors | actives 0.13% (n = 410,000);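 note: loss of luciferase light is scored as toxicity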
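Luminescence readout: signal drop marks cytotoxicity. Plated cells grew 12 h at 37 °C, 5% CO2, received 23 nL compound for 24 h, then got luciferase reagent, read after 12 min at RT.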
Each line names hits and unclear results; the compound was inactive in the other large screens. Calls come from the whole dose curve; as a rule, active = well fitted curve in the direction sought with a large enough effect; inconclusive = small, poorly fitted or top-dose-only effect, or another doubt; inactive = no such curve, though single readings can be large; an effect the other way counts as inactive or inconclusive.

Cc1cc(OCC(=O)NCCCN(C)C)cc(C)c1Br	GLP1R inv ag 2.8µM
CCOC(=O)N1CCN(C(=O)C[C@@H]2C[C@@]3(C(=O)OCC)CCCC=C3N(Cc3ccc(Cl)cc3Cl)C2=O)CC1	GLP1R inv ag inconclusive
COCCn1c(C)cc(C(=O)CSc2nnnn2C2CCCC2)c1C	GLP1R inv ag 2.2µM
CCOC(=O)CCC(=O)OC1C(OC2C(C)C(OC3CC(C)(OC)C(O)C(C)O3)C(C)C(=O)OC(CC)C(C)(O)C(O)C(C)C(=O)C(C)CC2(C)O)OC(C)CC1N(C)C (centres undefined)	none (no result: GLP1R inv ag, PTHR1 ag, HEK293 tox)
O=C(CN(Cc1ccc(Cl)c(Cl)c1)S(=O)(=O)c1ccccc1)N/N=C\c1ccc2c(c1)OCO2	GLP1R inv ag 2.2µM
Cc1cc(C)cc(-n2ncc3c2CCCC3NC(=O)c2ccccc2N2CCOCC2)c1 (centres undefined)	GLP1R inv ag inconclusive
COc1ccccc1N(Cc1ccccc1)S(=O)(=O)c1cccc(C(=O)Nc2cc(C)ccn2)c1	GLP1R inv ag 4.47µM
CN(c1nnc(NC(=O)Nc2ccccc2C(F)(F)F)s1)C1CCCCC1	GLP1R inv ag inconclusive (no result: GLP-1R agonist)
Cc1c2cnn(CC(=O)N3CCCCC3)c(=O)c2c(C)n1Cc1ccc(Cl)cc1	none (no result: GLP-1R agonist)
CCOC(=O)C1(CCCc2ccccc2)CCN(C(=O)CSC)CC1	GLP1R inv ag inconclusive
Cc1cc(-n2c(C)nc3ccccc3c2=O)ccc1NC(=O)c1cccc([N+](=O)[O-])c1	none (no result: GLP-1R agonist)
CCOc1cc(C)c(Cl)cc1S(=O)(=O)NC1CC(C)(C)NC(C)(C)C1	GLP1R inv ag inconclusive
CN(C)CCCN(C(=O)c1ccc2ccccc2c1)c1nc2cc3c(cc2s1)OCO3	GLP1R inv ag inconclusive, HEK293 tox inconclusive
CN1CCN(NC(=O)c2cn(-c3ccccc3)nc2-c2cccs2)CC1	none
O=C(NCCC1=CCCCC1)C1COc2ccccc2O1 (centres undefined)	GLP1R inv ag 8.9µM
Cc1ccc(Cl)cc1NC(=O)c1oc2ccc(S(=O)(=O)N(C)C3CCCCC3)cc2c1C	none (no result: GLP-1R agonist)
COc1ccccc1C(=O)N(CCC1CCCN1C)c1nc2ccccc2s1 (centres undefined)	GLP1R inv ag 3.5µM
CN(C)S(=O)(=O)c1cccc(NC(=O)c2ccc(COc3ccccc3)cc2)c1	GLP1R inv ag 10µM
Nc1cc(C(=O)O)c(N)c2c1C(=O)c1ccccc1C2=O	GLP1R inv ag inconclusive, HEK293 tox inconclusive
CCCN(CC(=O)Nc1ccccc1C)C(=O)CCCOc1ccc(Br)cc1	GLP1R inv ag 8.9µM
CCC(C)N=CC1=C(O)CC(c2ccccc2)CC1=O (centres undefined)	none
COc1ccc(N(CCC(=O)Nc2ccccc2F)S(=O)(=O)c2ccc(C)cc2C)cc1	GLP1R inv ag 10µM
CCOc1ccc(/C=N/NC(=O)Cc2csc(Nc3cccc(C(F)(F)F)c3)n2)cc1	GLP1R inv ag 2.2µM
CC(Sc1nnc(CN2CCCC2)n1Cc1ccccc1)C(=O)Nc1ccc(F)cc1Cl (centres undefined)	GLP1R inv ag 5.6µM
O=C(Nc1ccc(Cl)c(Cl)c1)Nc1ccccc1C(=O)O	GLP1R inv ag 5.6µM
Cc1cccc(C)c1NC(=S)N(CCN1CCCCCC1)Cc1ccco1	GLP1R inv ag 10µM
COC(=O)CNC(c1ccccc1Cl)c1cc(Br)ccc1NS(=O)(=O)c1ccc(C)cc1 (centres undefined)	GLP1R inv ag 3.55µM
CC(=O)n1cc(N(C(=O)CCl)c2ccc(Cl)cc2)c2ccccc21	GLP1R inv ag 11µM, HEK293 tox inconclusive
O=C(CN(Cc1ccccc1)S(=O)(=O)c1ccccc1)N/N=C/c1ccc2c(c1)OCO2	HEK293 tox inconclusive
CC(C)CS(=O)(=O)c1oc(-c2ccc(F)cc2)nc1S(=O)(=O)c1ccccc1	GLP1R inv ag inconclusive, HEK293 tox inconclusive (no result: GLP-1R agonist)
CC(=O)N1c2ccc(S(=O)(=O)NCC3CCC(C(=O)Nc4cccc(C)c4C)CC3)cc2CC1C (centres undefined)	none (no result: GLP-1R agonist)
CCOc1ccc(NS(=O)(=O)c2cc(NC(=O)CCC(=O)c3cccs3)ccc2Cl)cc1	GLP1R inv ag 10µM
COc1ccc2c(c1)CC(C(=O)NCCCN1CCN(c3ccc(F)cc3)CC1)CO2 (centres undefined)	GLP1R inv ag inconclusive (no result: GLP-1R agonist)

Screens deposited in PubChem BioAssay by National Center for Advancing Translational Sciences (NCATS).
